This is an account of results in PubChem BioAssay (NCI).

About 83,000 compounds went through this panel and 20% of them were active in at least one assay; those are over-represented in the sample as a whole.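 Treatment: one concentration, 48 hours, 96-well format. Scoring: percent growth, with anything below 10 considered active.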 Calls of active or inactive are those of the source.

The test system of the experiment is SNB-19 CNS. In words: NCI-60 one-dose screen, 48 h (100 = growth as untreated, 0 = no growth, -100 = all killed). The settings on record: 10 µM unless noted. As to the method:
Growth inhibition of the SNB-19 human tumor cell line is measured as a screen for anti-cancer activity. Cells are grown in 96 well plates and exposed to the test compound for 48 hours. Compounds are tested at a single concentration, which is 10^-5 M for most compounds. The reported endpoint is percent growth (GI% or GIPRCNT), where numbers from 0 - 100% represent growth inhibition, and numbers from -100% - 0 represent cell death. For example, a value of 40 represents 60% growth inhibition. A value of 0 means no net growth occurred over the course of the experiment. A value of -40 indicates 40% of cells at the beginning of the experiment died by the end of the experiment. A value of -100 means all cells are dead at the end of the experiment.
NCI-60 Human Tumor Cell Lines Screen was performed using the standard one-dose NCI protocol, which is described in more detail at https://dtp.cancer.gov/discovery_development/nci-60/default.htm.
Compounds with GIPRCNT values below 10 were considered active. Activity score was based on GIPRCNT using the following formula: […]
Score is 0 for GIPRCNT values of 100 or above, 50 for GIPRCNT values of 0, and 100 for GIPRCNT values of -100.
Turning to `O=C1Nc2ccccc2/C1=C/c1nc2ccccc2c(=O)[nH]1`, the growth is 95.5% (inactive).
For `O=[N+]([O-])c1ccc(O)cc1Br` the value was 98.6% (inactive); for `Nc1cnc(C(=O)NNc2nc3cc(F)ccc3n3cccc23)cn1`, 36.1% (inactive).
For `CCSc1oc(-c2ccccc2)nc1[P+](c1ccccc1)(c1ccccc1)c1ccccc1`, the growth is 12.4% (inactive).
For `C/C(Cc1ccc(Cl)cc1)=C(\c1ccc(O)cc1)c1ccc(Cl)cc1` the value was 104% (inactive).
As to `CSc1oc(C)nc1[P+](c1ccccc1)(c1ccccc1)c1ccccc1`, the growth is 45% (inactive).
For the compound `CCOc1ccc(NC(=O)CSc2oc(-c3ccccc3)nc2S(=O)(=O)c2ccc(C)cc2)cc1`, the growth was 70.7% (inactive).
For `COc1cc2c(c(OC)c1OC)CCC(c1cccc(C(=O)Nc3cccc(Cl)c3)c1)O2` (stereo not given) the value was 76.5% (inactive).
Take `Nc1c(C(=O)Nc2ccncc2)sc2nc3c(cc12)C(O)CCC3` (stereo not given): the growth is 95.4% (inactive).
Then `O=C(O)CCCN1C(=O)/C(=C/c2cn(-c3ccccc3)nc2-c2ccc([N+](=O)[O-])cc2)SC1=S`, with 48.9% (inactive); and `C=C(C)[C@@H]1CC[C@]2(C(=O)O)CC[C@]3(C)[C@H](CC[C@@H]4[C@@]5(C)CCC(NC(=O)c6cccc(OC(C)=O)c6OC(C)=O)C(C)(C)[C@@H]5CC[C@]43C)[C@@H]12` (stereo not given in full), with 26% (inactive).
Consider `O=C(c1ccncc1)N1N=C(c2ccc(Cl)cc2)C[C@H]1c1cn(-c2ccccc2)nc1-c1ccccc1`, for which the growth was 88.6% (inactive).
Then `NC(=O)c1cc(I)ccc1NC(=O)/C=C/c1ccccc1`, with 27.3% (inactive); and `COc1ccc(C2=C(Br)C(=O)c3nc(C)ccc3C2=O)cc1`, with 94.9% (inactive).
`O=CN1N=C(c2cccc(Nc3ccnc4cc(Cl)ccc34)c2)CC1c1ccccc1` (stereo not given): the growth is 40.3% (inactive).
For the compound `COc1ccc(-c2ccc(-c3ccc(C(=N)N)cc3)s2)cc1Cl`, the growth was 24% (inactive).
For `CCc1ccccc1-n1c(-c2ccc(OC)cc2)cc(-c2ccc(OC)cc2)c(C#N)c1=O` the value was 33.7% (inactive); for `Nc1c(C(=O)Nc2ccccc2C(F)(F)F)sc2nc3c(cc12)CCC3`, 98.4% (inactive).
In the case of `CCOC(=O)c1cc(C(=O)c2cc(OC)c(OC)c(OC)c2)n2ncccc12`, the growth was 38.9% (inactive).
With `CC1OC(n2c3ccccc3c3c4c(c5c6ccccc6[nH]c5c32)C(=O)N(CCN2CCCC2)C4=O)CC(O)C1O` (stereo not given), the growth is 35.1% (inactive).
For `COC(=O)[C@@H](CCCCNC(=O)[C@]12CCC(C)(C)C[C@@H]1C1=CC[C@@H]3[C@@]4(C)C/C(=C/c5ccco5)C(=O)C(C)(C)[C@@H]4CC[C@@]3(C)[C@]1(C)CC2)NC(=O)[C@]12CCC(C)(C)C[C@@H]1C1=CC[C@@H]3[C@@]4(C)C/C(=C/c5ccco5)C(=O)C(C)(C)[C@@H]4CC[C@@]3(C)[C@]1(C)CC2` the value was 95.3% (inactive).
With `Cc1cn(-c2cc(NC(=O)c3cccc(C#Cc4cccc5[nH]nc(N)c45)c3)cc(C(F)(F)F)c2)cn1`, the growth is 55.5% (inactive).
With `COc1ccccc1N1CCCCC1`, the growth was 95.2% (inactive).
For `COc1cc2c(cc1OCCCN1CCN(CCCOc3cc4c(cc3OC)C(=O)N3CC(F)(F)C[C@H]3C=N4)CC1)N=C[C@@H]1CC(F)(F)CN1C2=O`, the growth was 47.2% (inactive).
For `COc1cc2c(c(OC)c1OC)CCC(c1cccc(C(=O)Nc3ccc(C#N)cc3)c1)O2` (stereo not given) the value was 58.7% (inactive); for `O=C1/C(=C\c2ccc3nccnc3c2)SC(=S)N1CCc1ccc(O)cc1`, 94% (inactive); for `O=C(O)CCN1C(=O)/C(=C/C(Cl)=C/c2ccccc2)SC1=S`, 34.5% (inactive).
Consider `COc1ccc(/C=C/C(=O)c2ccc(Nc3ccnc4cc(Cl)ccc34)cc2)cc1`, for which the growth was 87.1% (inactive).
With `O=C(c1ccccc1)c1ccc(C2CCCCC2)cc1`, the growth was 86.7% (inactive).
For `COc1ccc(C2CC(c3ccc(Nc4nc(Nc5ccccc5)nc(Nc5ccccc5)n4)cc3)=NN2C(C)=O)cc1` (stereo not given) the value was 88.7% (inactive).
Then `C1CCC([PH+](C2CCCCC2)C2CCCCC2[PH+](C2CCCCC2)C2CCCCC2)CC1.[Au].[CH-]1CCCCC1C1CCCC[N-]1` (stereo not given), with -96.6% (active); and `C=CC[Se]C(=O)Cc1c(C)n(C(=O)c2ccc(Cl)cc2)c2ccc(OC)cc12`, with -46% (active).
For the compound `CC(C)=CC(=O)OCC(=O)O[C@@H]1C[C@]2(C(C)C)O[C@@]1(C)[C@@H]1CC[C@@H](C)[C@H]1[C@@H]2OC(=O)/C=C/c1ccccc1`, the growth is 99.3% (inactive).
For `COC1=CC(c2ccc[nH]2)=N/C1=C\c1[nH]c(C)c(CC(=O)OCc2ccccc2)c1CCC(=O)OCc1ccccc1` the value was 25.5% (inactive); for `Oc1c(I)cc(I)cc1CNCCN(Cc1ccccn1)Cc1ccccn1`, 16.7% (inactive).
Then `N#C/C(=C\c1c(-c2ccccc2)[nH]c2ccccc12)C(N)=O`, with 89.6% (inactive); and `CCSc1nc2scc(C)c2c(=O)[nH]1`, with 96.5% (inactive).
Then `COc1ccc(CN2c3ccccc3Sc3ccccc32)cc1F`, with 34.6% (inactive).
On to `COCCOc1cc2ncnc(N3CCN(c4ncc(S(=O)(=O)N5CCCCC5)cn4)CC3)c2cc1OCCOC`, for which the growth is 96.2% (inactive).
As for `OCCn1cc(-c2nc(-c3c[nH]c4ncccc34)cs2)c2ccccc21`, the growth is 88.1% (inactive).
